{"source": "the supplement of paper PMC8728848", "binders": {"B1": {"name": "PX9937F-bfa-516-16-516 (Bacteroides fragilis) (protein)", "chain": "LDIDPTSSIADSNYWKTEAQFSTFNVGLHALLRECSFNFFLLGEPRADIYGDVPFGGEATQGMERLPFNTINKENTGISNFAGMYKVINQINLMIAKTKETTVLSEAGKNYYLGEAYGMRAYLYFHLLRSWGDVILYLDYTNGASLDLSNLSKAASPAEEVMKQIKEDITASEKGFGSDYSFKYGRYYWSMAATQMLKGEVYLWSGRQMGGGTADYTTAKTALQSIVSNANVSLQDDFSKVFAYNNKDNSEIIFSIRNAKDEYNMWDDRFRQNLVPQQAYMTSTYCNKEGVSFKDLPEGQLNGLIRLQIRYDLYNKAFRDGDTRKDASMTAVYQKQQDGTVKYIAPFCNKYQGVLLDGASQRSFLNDYPIYRYADCLLLLAEAKALLGEDPTAEINQVRERAYGKEFFEANKATLAYPNDKGDFYTDNKYMSGDEDPLEAILKERMREFMFEGKRWYDLRLLGADYVTKRTSAVATRLLWPINESVLTDNPALKQTPGYQN"}}, "test_in_all_cases": "glycan array binding signal (z-score within array); higher = stronger binding", "details_in_all_cases": "glycan notation: IUPAC condensed, linker removed", "key": {"[1]": {"target": "Fuc(a1-2)Gal(b1-3)GalNAc(b1-3)Gal(a1-4)Gal(b1-4)Glc", "outline": "(§1)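 The binding signal is a Z-score computed within each array. Data were drawn from 3228 arrays in the Consortium for Functional Glycomics database, restricted to those with a known protein sequence. Scores were averaged over arrays of the same protein sequence at different concentrations or buffers, and over linkers, and negative values can be taken as non-binding.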"}, "[2]": {"target": "Fuc(a1-2)Gal(b1-3)GlcNAc(b1-3)[Neu5Ac(a2-6)Gal(b1-4)GlcNAc(b1-6)]Gal(b1-4)Glc", "outline": "as §1"}, "[3]": {"target": "Fuc(a1-2)Gal(b1-4)GlcNAc(b1-2)Man(a1-3)[Fuc(a1-2)Gal(b1-4)GlcNAc(b1-2)Man(a1-6)]Man(b1-4)GlcNAc(b1-4)GlcNAc", "outline": "as §1"}, "[4]": {"target": "Fuc(a1-2)[Gal(a1-3)]Gal(b1-4)GlcNAc", "outline": "as §1"}, "[5]": {"target": "Fuc(a1-2)[Gal(a1-3)]Gal(b1-4)GlcNAc(b1-2)Man(a1-3)[Fuc(a1-2)[Gal(a1-3)]Gal(b1-4)GlcNAc(b1-2)Man(a1-6)]Man(b1-4)GlcNAc(b1-4)GlcNAc", "outline": "as §1"}, "[6]": {"target": "Fuc(a1-2)[Gal(a1-3)]Gal(b1-4)GlcNAc(b1-2)Man(a1-3)[Fuc(a1-2)[Gal(a1-3)]Gal(b1-4)GlcNAc(b1-2)Man(a1-6)]Man(b1-4)GlcNAc(b1-4)[Fuc(a1-6)]GlcNAc", "outline": "as §1"}, "[7]": {"target": "Fuc(a1-2)[GalNAc(a1-3)]Gal", "outline": "as §1"}, "[8]": {"target": "Fuc(a1-2)[GalNAc(a1-3)]Gal(b1-3)GlcNAc(b1-2)Man(a1-3)[Fuc(a1-2)[GalNAc(a1-3)]Gal(b1-3)GlcNAc(b1-2)Man(a1-6)]Man(b1-4)GlcNAc(b1-4)GlcNAc", "outline": "as §1"}, "[9]": {"target": "Fuc(a1-2)[GalNAc(a1-3)]Gal(b1-3)GlcNAc(b1-2)Man(a1-3)[Fuc(a1-2)[GalNAc(a1-3)]Gal(b1-3)GlcNAc(b1-2)Man(a1-6)]Man(b1-4)GlcNAc(b1-4)[Fuc(a1-6)]GlcNAc", "outline": "as §1"}, "[10]": {"target": "Fuc(a1-2)[GalNAc(a1-3)]Gal(b1-4)GlcNAc(b1-2)Man(a1-3)[Fuc(a1-2)[GalNAc(a1-3)]Gal(b1-4)GlcNAc(b1-2)Man(a1-6)]Man(b1-4)GlcNAc(b1-4)GlcNAc", "outline": "as §1"}, "[11]": {"target": "Fuc(a1-2)[GalNAc(b1-3)]Gal", "outline": "as §1"}, "[12]": {"target": "Fuc(a1-3)[Gal(b1-4)]GlcNAc", "outline": "as §1"}, "[13]": {"target": "Fuc(a1-3)[Gal(b1-4)]GlcNAc(b1-2)Man(a1-3)[Fuc(a1-3)[Gal(b1-4)]GlcNAc(b1-2)Man(a1-6)]Man(b1-4)GlcNAc(b1-4)GlcNAc", "outline": "as §1"}, "[14]": {"target": "Fuc(a1-3)[Gal(b1-4)]GlcNAc(b1-3)Gal(b1-3)[Fuc(a1-4)]GlcNAc", "outline": "as §1"}, "[15]": {"target": "Gal(a1-4)Gal(b1-4)GlcNAc", "outline": "as §1"}, "[16]": {"target": "Gal(b1-3)GlcNAc", "outline": "as §1"}, "[17]": {"target": "Gal(b1-3)GlcNAc(b1-2)Man(a1-3)[GlcNAc(b1-4)][Gal(b1-3)GlcNAc(b1-2)Man(a1-6)]Man(b1-4)GlcNAc(b1-4)GlcNAc", "outline": "as §1"}, "[18]": {"target": "Gal(b1-3)GlcNAc(b1-3)Gal(b1-3)GlcNAc", "outline": "as §1"}, "[19]": {"target": "Gal(b1-3)GlcNAc(b1-3)Gal(b1-4)GlcNAc(b1-2)[Gal(b1-3)GlcNAc(b1-3)Gal(b1-4)GlcNAc(b1-6)]Man(a1-6)[Gal(b1-3)GlcNAc(b1-3)Gal(b1-4)GlcNAc(b1-2)Man(a1-3)]Man(b1-4)GlcNAc(b1-4)[Fuc(a1-6)]GlcNAc", "outline": "as §1"}, "[20]": {"target": "Gal(b1-3)GlcNAc(b1-3)Gal(b1-4)GlcNAc(b1-6)[Gal(b1-3)GlcNAc(b1-3)]Gal(b1-4)Glc", "outline": "as §1"}, "[21]": {"target": "Gal(b1-3)GlcNAc(b1-3)Gal(b1-4)[Fuc(a1-3)]GlcNAc(b1-6)[Gal(b1-3)GlcNAc(b1-3)]Gal(b1-4)Glc", "outline": "as §1"}, "[22]": {"target": "Gal(b1-3)[Fuc(a1-4)]GlcNAc(b1-6)GalNAc", "outline": "as §1"}, "[23]": {"target": "Gal(b1-4)GlcNAc(b1-2)Man", "outline": "as §1"}, "[24]": {"target": "Gal(b1-4)GlcNAc(b1-3)Gal(b1-4)GlcNAc(b1-3)Gal(b1-4)GlcNAc(b1-2)[Gal(b1-4)GlcNAc(b1-3)Gal(b1-4)GlcNAc(b1-3)Gal(b1-4)GlcNAc(b1-6)]Man(a1-6)[Gal(b1-4)GlcNAc(b1-3)Gal(b1-4)GlcNAc(b1-3)Gal(b1-4)GlcNAc(b1-2)Man(a1-3)]Man(b1-4)GlcNAc(b1-4)[Fuc(a1-6)]GlcNAc", "outline": "as §1"}, "[25]": {"target": "Gal(b1-4)GlcNAc(b1-3)Gal(b1-4)GlcNAc(b1-3)Gal(b1-4)GlcNAc(b1-3)Gal(b1-4)GlcNAc(b1-2)[Gal(b1-4)GlcNAc(b1-3)Gal(b1-4)GlcNAc(b1-3)Gal(b1-4)GlcNAc(b1-3)Gal(b1-4)GlcNAc(b1-6)]Man(a1-6)[Gal(b1-4)GlcNAc(b1-3)Gal(b1-4)GlcNAc(b1-3)Gal(b1-4)GlcNAc(b1-3)Gal(b1-4)GlcNAc(b1-2)Man(a1-3)]Man(b1-4)GlcNAc(b1-4)[Fuc(a1-6)]GlcNAc", "outline": "as §1"}, "[26]": {"target": "Gal(b1-4)GlcNAc(b1-3)Gal(b1-4)GlcNAc(b1-3)Gal(b1-4)GlcNAc(b1-3)Gal(b1-4)GlcNAc(b1-3)Gal(b1-4)GlcNAc(b1-2)[Gal(b1-4)GlcNAc(b1-3)Gal(b1-4)GlcNAc(b1-3)Gal(b1-4)GlcNAc(b1-3)Gal(b1-4)GlcNAc(b1-3)Gal(b1-4)GlcNAc(b1-6)]Man(a1-6)[Gal(b1-4)GlcNAc(b1-3)Gal(b1-4)GlcNAc(b1-3)Gal(b1-4)GlcNAc(b1-3)Gal(b1-4)GlcNAc(b1-3)Gal(b1-4)GlcNAc(b1-2)Man(a1-3)]Man(b1-4)GlcNAc(b1-4)[Fuc(a1-6)]GlcNAc", "outline": "as §1"}, "[27]": {"target": "Gal(b1-4)GlcNAc(b1-3)Gal(b1-4)[Fuc(a1-3)]GlcNAc(b1-3)Gal(b1-4)[Fuc(a1-3)]GlcNAc", "outline": "as §1"}, "[28]": {"target": "Gal(b1-4)GlcNAc(b1-3)[Gal(b1-4)GlcNAc(b1-6)]Gal(b1-4)GlcNAc", "outline": "as §1"}, "[29]": {"target": "Gal(b1-4)GlcNAc(b1-6)GalNAc", "outline": "as §1"}, "[30]": {"target": "Gal(b1-4)GlcNAc(b1-6)[Gal(b1-3)]GalNAc", "outline": "as §1"}}, "note": "Many of the other results were omitted from the sample, so the strongest signals are more common in it than they were."}
{"binder": "B1", "values": [{"measurement": "glycan array binding signal (z-score)", "setting": "[1]", "value": 0.493}, {"measurement": "glycan array binding signal (z-score)", "setting": "[2]", "value": -0.097}, {"measurement": "glycan array binding signal (z-score)", "setting": "[3]", "value": -0.256}, {"measurement": "glycan array binding signal (z-score)", "setting": "[4]", "value": -0.012}, {"measurement": "glycan array binding signal (z-score)", "setting": "[5]", "value": 1.48}, {"measurement": "glycan array binding signal (z-score)", "setting": "[6]", "value": -0.006}, {"measurement": "glycan array binding signal (z-score)", "setting": "[7]", "value": -0.222}, {"measurement": "glycan array binding signal (z-score)", "setting": "[8]", "value": -0.141}, {"measurement": "glycan array binding signal (z-score)", "setting": "[9]", "value": -0.135}, {"measurement": "glycan array binding signal (z-score)", "setting": "[10]", "value": 2.69}, {"measurement": "glycan array binding signal (z-score)", "setting": "[11]", "value": 1.64}, {"measurement": "glycan array binding signal (z-score)", "setting": "[12]", "value": -0.071}, {"measurement": "glycan array binding signal (z-score)", "setting": "[13]", "value": -0.045}, {"measurement": "glycan array binding signal (z-score)", "setting": "[14]", "value": -0.161}, {"measurement": "glycan array binding signal (z-score)", "setting": "[15]", "value": -0.077}, {"measurement": "glycan array binding signal (z-score)", "setting": "[16]", "value": -0.207}, {"measurement": "glycan array binding signal (z-score)", "setting": "[17]", "value": 0.179}, {"measurement": "glycan array binding signal (z-score)", "setting": "[18]", "value": -0.041}, {"measurement": "glycan array binding signal (z-score)", "setting": "[19]", "value": 7.79}, {"measurement": "glycan array binding signal (z-score)", "setting": "[20]", "value": -0.142}, {"measurement": "glycan array binding signal (z-score)", "setting": "[21]", "value": -0.388}, {"measurement": "glycan array binding signal (z-score)", "setting": "[22]", "value": 1.88}, {"measurement": "glycan array binding signal (z-score)", "setting": "[23]", "value": -0.006}, {"measurement": "glycan array binding signal (z-score)", "setting": "[24]", "value": 4.38}, {"measurement": "glycan array binding signal (z-score)", "setting": "[25]", "value": 3.95}, {"measurement": "glycan array binding signal (z-score)", "setting": "[26]", "value": 20.8}, {"measurement": "glycan array binding signal (z-score)", "setting": "[27]", "value": -0.12}, {"measurement": "glycan array binding signal (z-score)", "setting": "[28]", "value": -0.235}, {"measurement": "glycan array binding signal (z-score)", "setting": "[29]", "value": 0.084}, {"measurement": "glycan array binding signal (z-score)", "setting": "[30]", "value": 0.054}]}
